Source: PubChem
In the library only some 18% were active in any assay of this set; here they are far more common.
PLK1 PBD block – inhibitors of human PLK1 polo-box domain binding | P53350 | Plk1 PBD binding of FITC phosphopeptide, fluorescence polarization | Potency, µM, without a hit: max response, negative = inhibition, hits mostly inhibitors | hit rate 2.8% among 360,000 | AID 720504; further: series mostly up to about 57 µM; nearly all actives have a fitted effect of over 65% in size
Target sequence (P53350 whole entry, looked up, the tested form may be a part): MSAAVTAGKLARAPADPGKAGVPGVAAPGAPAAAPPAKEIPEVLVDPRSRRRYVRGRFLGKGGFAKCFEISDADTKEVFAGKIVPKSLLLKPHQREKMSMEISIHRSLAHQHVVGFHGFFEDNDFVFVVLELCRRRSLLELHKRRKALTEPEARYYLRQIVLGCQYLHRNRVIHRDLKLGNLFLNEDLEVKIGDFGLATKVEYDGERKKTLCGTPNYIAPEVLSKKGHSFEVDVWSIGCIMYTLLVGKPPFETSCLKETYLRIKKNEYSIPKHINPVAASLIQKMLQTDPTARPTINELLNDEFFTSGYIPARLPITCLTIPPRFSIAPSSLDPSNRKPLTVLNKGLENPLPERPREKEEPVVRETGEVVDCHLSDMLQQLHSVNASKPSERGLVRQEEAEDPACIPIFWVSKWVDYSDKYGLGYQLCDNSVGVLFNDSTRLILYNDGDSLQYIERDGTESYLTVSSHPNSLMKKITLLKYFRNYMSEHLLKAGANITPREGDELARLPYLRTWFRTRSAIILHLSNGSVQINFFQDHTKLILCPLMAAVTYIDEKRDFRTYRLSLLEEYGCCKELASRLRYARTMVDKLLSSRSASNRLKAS
TDP1 cell CPT – growth inhibition of DT40 Tdp1-/-;hTDP1 cells with camptothecin (screen for TDP1 inhibitors); chicken DT40 Tdp1-/-;hTDP1 cells + 20 nM CPT, ATP luminescence, 48 h; Potency, µM (doses to about 46.2 µM), inactives show at the highest dose activity change, negative = growth inhibition, hits mostly inhibitors; hit rate 12% among 420,000; AID 686979; further: nearly all actives have a fitted effect of over 55% in size
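Cell growth measured by CellTiter-Glo luminescence after a minimum 48 h, 37 C compound exposure with 20 nM CPT in Tdp1-knockout DT40 cells stably expressing hTDP1, seeded 400/well; qHTS titration format.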
TDP1 cell noCPT – qHTS for Inhibitors of human tyrosyl-DNA phosphodiesterase 1 (TDP1): qHTS in cells in absence of CPT | DT40 Tdp1-/- hTDP1 cells, no CPT, ATP luminescence, 48 h | hit rate 15% among 420,000 | Potency, µM (top dose mostly 46.2 µM), without a hit: at the highest dose activity change, negative = growth inhibition, actives largely listed as inhibitors; further: nearly all actives have a fitted effect of over 55% in size
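Readout: luminescence from CellTiter-Glo after 30 min in the dark at RT. Cells: DT40 Tdp1-/- with stable hTDP1, 400/well. Exposure: compounds alone, ≥48 hr, 37 °C.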
TDP1 block – inhibitors of human tyrosyl-DNA phosphodiesterase TDP1 | Q9NUW8 | recombinant TDP1, AlphaScreen DNA substrate cleavage | Potency, µM (highest dose often 130 µM), for the others: at the top dose activity change, negative = inhibition, most hits filed as inhibitors | hit rate 0.28% among 350,000 | AID 485290; further: nearly all actives have a fitted effect of over 40% in size
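Recombinant E. coli-expressed Tdp1 (1 nM) preincubated with compound 15 min at RT, then 5'-biotin/3'-phosphotyrosine-FITC DNA substrate (15 nM) added for 5 min. AlphaScreen beads (10 ug/ml) added, 10 min RT; tyrosine-FITC cleavage read as signal loss.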
VDR inh – vitamin D3 receptor (human) inhibition. P11473. VDR-SRC2-3 peptide fluorescence polarization, 2 h. AID 504847. hit rate 0.93% among 400,000. Potency, µM, for the others: max response, negative = inhibition, usual class: inhibitors
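VDR–SRC2-3 interaction, FP format. Cmpds 23 nl via pintool, brief spin, 2 h ambient incubation.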
KAT2A inh – GCN5L2 (KAT2A) acetyltransferase inhibition; Potency, µM (highest dose often 58.9 µM), inactives show at the highest dose activity change, negative = inhibition, usual class: inhibitors; hit rate 0.21% among 390,000; GCN5L2 HAT assay, ThioGlo1 CoA-SH fluorescence; Q92830
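Titration-based screen in which CoA formation is detected via maleimide probe ThioGlo1 (50uM) turning fluorescent on thiol reaction; substrates H3(1-25) 75uM and acetyl-CoA 70uM, GCN5L2 20nM, 20 min incubation at room temperature.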
* marks the source's active call; other numbers are inactive results; u = inconclusive; x = no result given; ! = not confirmed by another sample; [ ] = remark or other dose. The call rests on the fitted dose curve; in most records, active means well fitted curve in the direction sought with a large enough effect; inconclusive means small, poorly fitted or top-dose-only effect, or another doubt; inactive means no such curve, though single readings can be large; an effect the other way counts as inactive or inconclusive. On the % scale 0 is the no-effect control and ±100 the full control effect; potency means the concentration at half of the fitted maximal effect.

SMILES	PLK1 PBD block	TDP1 cell CPT	TDP1 cell noCPT	TDP1 block	VDR inh	KAT2A inh
O=C(Nc1nc(-c2ccc(Cl)s2)cs1)c1ccco1	-12.3%	u	u	6.0%	-13.9%	-5.9%
CCN1CCN(c2ccc(S(=O)(=O)N3CCCCC3)cc2NC(=O)c2cc3ccccc3o2)CC1	-5.7%	u	16.4µM*	3.7%	-12.9%	-2.1%
O=C(Nc1ccc(C(=O)N2CCN(c3cccc(Cl)c3)CC2)cc1)c1nsc2ccccc12	x	u	13µM*	2.7%	-5.0%	-27.4%
COc1cccc(NC(=O)CN(C)C(=O)c2cc(-c3cccc(Br)c3)nc3ccccc23)c1	-10.4%	u	16.4µM*	x	-5.0%	u
Cc1cccc(Nc2nc(-c3ccccc3)c(C(=O)Nc3cccnc3)s2)c1	-6.0%	u	u	1.9%	20.2%	-13.9%
CCCCN(C(=O)c1cc(CC)c(C)s1)c1c(N)n(CCC)c(=O)[nH]c1=O	-4.5%	-3.3%	9.3%	-10.8%	-7.6%	-2.9%
C/C=C1\COC(C(=O)NCc2ccccc2)(C(F)(F)F)C=C1C=C1CCCCC1 (stereo not given)	-14.1%	u	u	-2.6%	79.4µM*!	x
COC(=O)c1sccc1S(=O)(=O)N(CC(=O)NCc1ccc(C)cc1)c1ccc(C)cc1	x	23.1µM*	u	5.8%	15.8%	-10.4%
Cc1cccc(-c2nc(CS(=O)CC(=O)NCCc3ccc(Cl)cc3)c(C)o2)c1 (stereo not given)	-18.3%	-9.6%	-18.9%	3.6%	-6.9%	-12.1%
COc1cc(/C=C/C(=O)OCC(=O)N2CCC(C)CC2)ccc1O	-8.4%	-10.2%	-14.9%	x	-9.9%	0.1%
FC(F)(F)c1ccc(C2[C@H]3CN(Cc4cccnc4)[C@H](c4ccccc4)C34CC2(c2cccnc2)C4)cc1 (stereo not given in full)	-4.9%	23.1µM*	20.6µM*	11.7%	u	-30.7%
COc1ccc(OC)c(-c2ccc(O)c(CN3CCc4c([nH]c5ccccc45)C3)c2)c1	x	-4.9%[9.04 µM]	u	x	x	x
CC(=O)N1CCN(C(=O)COC(=O)CNC(=O)c2ccc(C)cc2)CC1	-9.0%	-12.8%	8.4%	0.1%	4.6%	-3.1%
Cc1sc(NC(=O)c2ccccc2)c(C(c2ccccn2)N2CCN(CCO)CC2)c1C (stereo not given)	-19.5%	10.3µM*	9.2µM*	-3.2%	6.3%	-4.2%
Cc1nn(C(C)(C)C)c(OC(=O)c2cccc(F)c2)c1Sc1ccccc1	x	u	u	0.0%	-19.4%	-2.7%
COc1ccc2cc(CCNS(=O)(=O)c3ccc(NC(C)=O)cc3)c(=O)[nH]c2c1	-8.8%	-0.7%	-16.1%	2.4%	-15.4%	-3.0%
CCOc1ccc(C(=O)OC(C)C(=O)N2CCN(Cc3ccccc3)CC2)cc1 (stereo not given)	2.2%	16.4µM*	18.4µM*	-0.3%	-8.0%	2.7%
CC(C)(C)c1ccc(S(=O)(=O)NCc2nc3cccnc3n2Cc2ccccc2Cl)cc1	x	u	u	4.4%	-6.0%	0.6%
CCC(=O)NCCSc1c[nH]c2ccccc12	-11.8%	-4.3%	3.4%	5.9%	-1.3%	-2.5%
O=c1c(C(c2ccc(O)cc2)c2c(O)nc3n(c2=O)CCS3)c(O)nc2n1CCS2	5.97µM*	-0.6%	-1.9%	u	u	-3.6%
O=C(O)c1ccc(S(=O)(=O)NC2CCCc3ccccc32)cc1 (stereo not given)	-5.0%	-15.9%	-8.4%	2.5%	-5.0%	u
O=C(NCCOc1ccccc1)c1cccc2c1C(=O)c1ccc(Cl)cc1S2(=O)=O	-7.2%	u	23.1µM*	3.6%	-2.8%	-5.6%
O=C1CC(SCCO)C(=O)N1c1ccccc1 (stereo not given)	-5.4%	-6.7%	-11.9%	3.6%	-8.1%	u
COc1ccc(/C=C/C(=O)Nc2ccc(Cl)c(Cl)c2)cc1	x	u	u	0.4%[12.3 µM]	-5.1%	-10.2%
CCN(CC)CCNC(=O)CCc1c(C)nc2c(c(C)nn2-c2ccc(C)c(C)c2)c1C	2.2%	u	16.4µM*	x	19.6%	2.4%
SMILES	PLK1 PBD block	TDP1 cell CPT	TDP1 cell noCPT	TDP1 block	VDR inh	KAT2A inh
O=C(Nc1ccccc1)c1cn(-c2ccccc2)nc1-c1ccccc1	x	u	16.4µM*	2.9%	10.1%	-10.6%
Cc1oc2c(cc(NS(=O)(=O)c3ccc(C(C)C)cc3)c3ccccc32)c1C(=O)OCc1ccccc1	x	20.6µM*	u	x	3.1%	-5.5%
CCCCn1c(SCC(=O)Nc2ccccc2C(F)(F)F)nc2ccsc2c1=O	0.4%	-17.1%	-24.4%	-2.8%	-2.8%	-1.9%
Cc1csc(NC(=O)CSc2nnc(-c3ccoc3C)n2Cc2ccco2)n1	-15.7%	-29.5%	u	5.2%	-13.4%	-13.2%
Cc1ccc(-c2nnc(N3CCN(C(=O)Cn4c(=O)n(C)c5ccccc54)CC3)c3ccccc23)cc1	0.4%	u	16.4µM*	2.3%	15.9%	-1.6%
CCN(C(=O)c1ccc(S(=O)(=O)N(C)C)cc1)C(C)C(=O)Nc1ccc(C)cc1 (stereo not given)	0.6%	-8.1%	-40.0%	x	3.6%	6.5%
COc1ccc2c(c1)[C@@H]1[C@H](CO2)[C@H](c2ccccc2)[C@]2(C)C(=O)Nc3ccc(C)cc3C(=O)N12	0.7%	18.4µM*	u	4.4%	-11.6%	-11.8%
Cc1ccc(C(=O)Nc2cccc(C(F)(F)F)c2)cc1NC(=O)c1csc(-c2ccncc2)n1	-12.7%	6.51µM*	4.11µM*	5.9%	6.3%	23.0%
Cc1c(C(=O)Nc2cc(S(=O)(=O)N3CCOCC3)ccc2N2CCN(C)CC2)oc2ccccc12	-10.9%	u	18.4µM*	x	26.9%	-1.9%
COCCCn1c(=O)c2ccccc2n(CC(=O)N2CCCc3ccccc32)c1=O	-2.4%	25.9µM*	u	0.9%	-13.8%	-0.5%
COCOCCn1cc(CN2CCS(=O)(=O)N(Cc3ccc(-c4ccc(C)cc4)cc3)C(C(C)C)C2=O)nn1 (stereo not given)	-5.2%	u	u	x	x	x
S=C(Nc1ccccn1)c1ccccn1	26.7µM*	0.92µM*	0.92µM*	8.4%	-3.2%	-7.4%
COc1ccc(N2CCN(C(=S)NC(C)c3ccccc3)CC2)cc1 (stereo not given)	4.3%	u	14.6µM*	4.8%	-2.9%	-10.3%
Cc1cc2nc3ccc(=[N+](C)C)cc-3sc2cc1N	u	1.16µM*	0.411µM*	u	u	-11.6%
COc1ccc(/C=C2\Oc3cc(OCC(=O)N4CCC[C@H]4CO)ccc3C2=O)c(OC)c1	9.2%	23.1µM*	u	x	7.0%	-23.4%
Cc1ccc(NC(=O)c2cc(-c3cc(F)ccc3OCC3CCCO3)n[nH]2)cc1NS(C)(=O)=O (stereo not given)	4.2%	14.6µM*	14.6µM*	x	x	x
COc1ccc(CNC(=O)C2CCN(S(=O)(=O)c3c(C)noc3/C=C/c3ccccc3F)CC2)cc1	x	u	-15.6%	-5.3%	-1.6%	-0.8%
CCCNC(=O)c1ccc(N2CCC3(CC2)CC(c2cccc(Br)c2)=NO3)c(NC(=O)c2ccccc2)c1	3.6%	u	23.1µM*	2.7%	-3.4%	-7.5%
